# From PubChem BioAssay AID1159580 (chemical genetic matrix, 2015)
# In all, about 5,500 compounds went through this assay and about 2,000 (36%) were called active. Not shown: some 18% with an inconclusive outcome. The list shows a part of the results. Values without a mark were called inactive. No stated cut-off is given here; in the data, active means normalized growth mostly below about 0.91 (no sharp cut-off); inconclusive means no clear call, values can overlap the other calls; inactive means mostly above about 0.92.
# Assay: chemical genetic growth profiling, strain panel (AID 1159580);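 further: tested at 20 µM; growth read once vehicle control cultures reached saturation at 30 °C; 1 = growth at the plate median or of vehicle wells; lower values mean less growth of the strain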
# Settings: growth OD
# [1] = S. cerevisiae deletion strains, locus YAL040C, strain CLN3, hits give low values
# [2] = S. cerevisiae deletion strains, locus YER002W, strain NOP16, hits give low values
# [3] = S. cerevisiae deletion strains, locus YGR078C, strain PAC10, hits give low values
# [4] = S. cerevisiae deletion strains, locus YGR229C, strain SMI1, hits give low values
# [5] = S. cerevisiae deletion strains, locus YMR263W, strain SAP30, hits give low values
# [6] = S. cerevisiae deletion strains, locus YNL128W, strain TEP1, hits give low values
# [7] = S. cerevisiae deletion strains, locus YNL153C, strain GIM3, hits give low values
# [8] = S. cerevisiae deletion strains, locus YNL175C, strain NOP13, hits give low values
# [9] = S. cerevisiae deletion strains, locus YNL197C, strain WHI3, hits give low values
# [10] = S. cerevisiae deletion strains, locus YNL224C, strain SQS1, hits give low values
# [11] = S. cerevisiae deletion strains, locus YNL322C, strain KRE1, hits give low values
# [12] = S. cerevisiae deletion strains, locus YOR083W, strain WHI5 (second series), hits give low values
# [13] = S. cerevisiae deletion strains, locus YCL061C, strain MRC1 (second series), hits give low values
# [14] = S. cerevisiae deletion strains, locus YDR363W, strain ESC2, hits give low values
# [15] = S. cerevisiae deletion strains, locus YMR307W, strain GAS1, hits give low values
# [16] = S. cerevisiae deletion strains, locus YPL055C, strain LGE1, hits give low values
# [17] = S. cerevisiae deletion strains, locus YPL241C, strain CIN2, hits give low values
# [18] = S. cerevisiae deletion strains, locus YAL013W, strain DEP1, hits give low values
# [19] = S. cerevisiae deletion strains, locus YDR150W, strain NUM1, hits give low values
# [20] = S. cerevisiae deletion strains, locus YJR075W, strain HOC1, hits give low values
# [21] = S. cerevisiae deletion strains, locus YDL101C, strain DUN1, hits give low values
# [22] = S. cerevisiae deletion strains, locus YHR030C, strain SLT2, hits give low values
structure (smiles),measurement,setting,value
NC(N)=NCCC[C@H](N)C(=O)O,normalized growth,[1],1.09
same,normalized growth,[2],1.01
same,normalized growth,[3],0.987
same,normalized growth,[4],0.98
same,normalized growth,[5],1.01
same,normalized growth,[6],0.986
same,normalized growth,[7],1.01
same,normalized growth,[8],0.981
same,normalized growth,[9],0.989
same,normalized growth,[10],0.999
same,normalized growth,[11],0.984
same,normalized growth,[12],0.975
CCCCC#Cc1nc(N)c2ncn([C@@H]3O[C@H](C(=O)NCC)[C@@H](O)[C@H]3O)c2n1,normalized growth,[1],0.949
same,normalized growth,[13],0.996
same,normalized growth,[14],1
same,normalized growth,[2],1
same,normalized growth,[5],0.996
same,normalized growth,[15],1.01
same,normalized growth,[7],1.19
same,normalized growth,[8],0.98
same,normalized growth,[9],0.982
same,normalized growth,[10],1.01
same,normalized growth,[12],0.982
same,normalized growth,[16],0.991
same,normalized growth,[17],0.994
COc1nc(C)nc(Cl)c1NC1=NCCN1,normalized growth,[18],1.01
same,normalized growth,[1],0.999
same,normalized growth,[13],0.999
same,normalized growth,[19],0.996
same,normalized growth,[14],1.01
same,normalized growth,[2],0.987
same,normalized growth,[4],1.01
same,normalized growth,[20],0.99
same,normalized growth,[5],0.998
same,normalized growth,[15],1.01
same,normalized growth,[6],1.01
same,normalized growth,[8],1
same,normalized growth,[9],1
same,normalized growth,[10],1.01
same,normalized growth,[12],1.01
same,normalized growth,[16],0.998
same,normalized growth,[17],0.997
Cc1c(C(=S)Nc2ccccc2)sc2ccccc12,normalized growth,"S. cerevisiae deletion strains, locus YAR019C, strain CDC15, hits give low values",0.943
same,normalized growth,"S. cerevisiae deletion strains, locus YBL105C, strain PKC1, hits give low values",0.958
same,normalized growth,"S. cerevisiae deletion strains, locus YBR135W, strain CKS1, hits give low values",0.935
same,normalized growth,"S. cerevisiae deletion strains, locus YBR136W, strain MEC1, hits give low values",0.947
same,normalized growth,"S. cerevisiae deletion strains, locus YBR160W, strain CDC28, hits give low values",0.948
same,normalized growth,"S. cerevisiae deletion strains, locus YDL017W, strain CDC7, hits give low values",0.964
same,normalized growth,"S. cerevisiae deletion strains, locus YDL028C, strain MPS1, hits give low values",0.953
same,normalized growth,[21],0.961
same,normalized growth,"S. cerevisiae deletion strains, locus YDL108W, strain KIN28, hits give low values",0.946
same,normalized growth,"S. cerevisiae deletion strains, locus YDL132W, strain cdc53, hits give low values",0.967
same,normalized growth,"S. cerevisiae deletion strains, locus YDL214C, strain PRR2, hits give low values",0.881
same,normalized growth,"S. cerevisiae deletion strains, locus YDR052C, strain DBF4, hits give low values",0.959
same,normalized growth,"S. cerevisiae deletion strains, locus YDR054C, strain cdc34, hits give low values",0.938
same,normalized growth,"S. cerevisiae deletion strains, locus YDR226W, strain ADK1, hits give low values",0.941
same,normalized growth,"S. cerevisiae deletion strains, locus YDR477W, strain SNF1, hits give low values",0.887
same,normalized growth,"S. cerevisiae deletion strains, locus YER123W, strain YCK3, hits give low values",0.882
same,normalized growth,"S. cerevisiae deletion strains, locus YER133W, strain GLC7, hits give low values",0.865
same,normalized growth,"S. cerevisiae deletion strains, locus YFL009W, strain cdc4, hits give low values",0.943
same,normalized growth,"S. cerevisiae deletion strains, locus YFL029C, strain CAK1, hits give low values",0.941
same,normalized growth,"S. cerevisiae deletion strains, locus YFR003C, strain YPI1, hits give low values",0.949
same,normalized growth,"S. cerevisiae deletion strains, locus YFR019W, strain FAB1, hits give low values",0.948
same,normalized growth,"S. cerevisiae deletion strains, locus YFR028C, strain CDC14, hits give low values",0.969
same,normalized growth,"S. cerevisiae deletion strains, locus YGR040W, strain KSS1, hits give low values",0.867
same,normalized growth,"S. cerevisiae deletion strains, locus YGR052W, strain FMP48, hits give low values",0.968
same,normalized growth,"S. cerevisiae deletion strains, locus YGR092W, strain DBF2, hits give low values",0.728
same,normalized growth,[22],0.809 (active)
same,normalized growth,"S. cerevisiae deletion strains, locus YHR079C, strain IRE1, hits give low values",0.816
same,normalized growth,"S. cerevisiae deletion strains, locus YHR082C, strain KSP1, hits give low values",0.863
same,normalized growth,"S. cerevisiae deletion strains, locus YHR205W, strain SCH9, hits give low values",0.861
same,normalized growth,"S. cerevisiae deletion strains, locus YIL147C, strain SLN1, hits give low values",0.951
same,normalized growth,"S. cerevisiae deletion strains, locus YJL095W, strain BCK1, hits give low values",0.886
same,normalized growth,"S. cerevisiae deletion strains, locus YJL128C, strain PBS2, hits give low values",0.95
same,normalized growth,"S. cerevisiae deletion strains, locus YJL157C, strain FAR1, hits give low values",0.863
same,normalized growth,"S. cerevisiae deletion strains, locus YJR016C, strain ILV3, hits give low values",0.946
same,normalized growth,"S. cerevisiae deletion strains, locus YJR066W, strain TOR1 (second series), hits give low values",0.818
same,normalized growth,"S. cerevisiae deletion strains, locus YJR066W, strain TOR1, hits give low values",0.899
same,normalized growth,"S. cerevisiae deletion strains, locus YKL048C, strain ELM1, hits give low values",0.933
same,normalized growth,"S. cerevisiae deletion strains, locus YKL067W, strain YNK1, hits give low values",0.884
same,normalized growth,"S. cerevisiae deletion strains, locus YKL101W, strain HSL1, hits give low values",0.917
same,normalized growth,"S. cerevisiae deletion strains, locus YKL193C, strain SDS22, hits give low values",0.94
same,normalized growth,"S. cerevisiae deletion strains, locus YKL203C, strain TOR2, hits give low values",0.925
same,normalized growth,"S. cerevisiae deletion strains, locus YLR113W, strain HOG1, hits give low values",0.915
same,normalized growth,"S. cerevisiae deletion strains, locus YLR133W, strain CKI1, hits give low values",0.888
same,normalized growth,"S. cerevisiae deletion strains, locus YLR403W, strain SFP1, hits give low values",0.81
same,normalized growth,"S. cerevisiae deletion strains, locus YML070W, strain DAK1, hits give low values",0.865
same,normalized growth,"S. cerevisiae deletion strains, locus YMR001C, strain CDC5, hits give low values",0.938
same,normalized growth,"S. cerevisiae deletion strains, locus YMR205C, strain PFK2 (second series), hits give low values",0.879
same,normalized growth,"S. cerevisiae deletion strains, locus YMR277W, strain FCP1, hits give low values",0.939
same,normalized growth,"S. cerevisiae deletion strains, locus YNL006W, strain LST8, hits give low values",0.951
same,normalized growth,"S. cerevisiae deletion strains, locus YNL020C, strain ARK1, hits give low values",0.875
same,normalized growth,"S. cerevisiae deletion strains, locus YNL161W, strain CBK1, hits give low values",0.954
same,normalized growth,"S. cerevisiae deletion strains, locus YNL183C, strain NPR1, hits give low values",0.863
same,normalized growth,"S. cerevisiae deletion strains, locus YNL207W, strain RIO2, hits give low values",0.946
same,normalized growth,"S. cerevisiae deletion strains, locus YNL222W, strain SSU72, hits give low values",0.941
same,normalized growth,"S. cerevisiae deletion strains, locus YNL307C, strain MCK1 (second series), hits give low values",0.842
same,normalized growth,"S. cerevisiae deletion strains, locus YOL078W, strain AVO1, hits give low values",0.934
same,normalized growth,"S. cerevisiae deletion strains, locus YOL136C, strain PFK27, hits give low values",0.859
same,normalized growth,"S. cerevisiae deletion strains, locus YOR061W, strain CKA2, hits give low values",0.854
same,normalized growth,"S. cerevisiae deletion strains, locus YOR119C, strain RIO1, hits give low values",0.965
same,normalized growth,"S. cerevisiae deletion strains, locus YOR231W, strain MKK1, hits give low values",0.879
same,normalized growth,"S. cerevisiae deletion strains, locus YOR329C, strain SCD5, hits give low values",0.958
same,normalized growth,"S. cerevisiae deletion strains, locus YPL031C, strain PHO85, hits give low values",0.862
same,normalized growth,"S. cerevisiae deletion strains, locus YPL153C, strain RAD53, hits give low values",0.847
same,normalized growth,"S. cerevisiae deletion strains, locus YPL204W, strain HRR25, hits give low values",0.828
same,normalized growth,"S. cerevisiae deletion strains, locus YPL209C, strain IPL1, hits give low values",0.95
same,normalized growth,"S. cerevisiae deletion strains, locus YPL256C, strain CLN2, hits give low values",0.899
same,normalized growth,"S. cerevisiae deletion strains, locus YPR025C, strain CCL1, hits give low values",0.945
same,normalized growth,"S. cerevisiae deletion strains, locus YPR106W, strain ISR1, hits give low values",0.951
same,normalized growth,"S. cerevisiae deletion strains, locus YPR111W, strain DBF20, hits give low values",0.99
same,normalized growth,"S. cerevisiae deletion strains, strain NNK1, hits give low values",0.949
same,normalized growth,"S. cerevisiae deletion strains, strain TSCII, hits give low values",0.941
CC(=O)c1cnn(-c2ccccc2)c1C,normalized growth,[18],0.979
same,normalized growth,"S. cerevisiae deletion strains, locus YBR229C, strain ROT2, hits give low values",0.984
same,normalized growth,"S. cerevisiae deletion strains, locus YCL061C, strain MRC1, hits give low values",0.992
same,normalized growth,[21],0.985
same,normalized growth,"S. cerevisiae deletion strains, locus YDL134C, strain PPH21, hits give low values",1.01
same,normalized growth,[19],0.925
same,normalized growth,"S. cerevisiae deletion strains, locus YEL061C, strain CIN8, hits give low values",1
same,normalized growth,[3],0.995
same,normalized growth,[22],0.945
same,normalized growth,"S. cerevisiae deletion strains, locus YHR087W, strain rtc3, hits give low values",0.99
same,normalized growth,"S. cerevisiae deletion strains, locus YJR043C, strain POL32, hits give low values",0.994
same,normalized growth,[20],1
same,normalized growth,"S. cerevisiae deletion strains, locus YLR039C, strain RIC1, hits give low values",1
same,normalized growth,"S. cerevisiae deletion strains, locus YLR058C, strain SHM2 (second series), hits give low values",0.998
same,normalized growth,"S. cerevisiae deletion strains, locus YLR085C, strain ARP6, hits give low values",0.963
same,normalized growth,"S. cerevisiae deletion strains, locus YLR262C, strain YPT6, hits give low values",1.01
same,normalized growth,"S. cerevisiae deletion strains, locus YML094W, strain GIM5, hits give low values",0.948
same,normalized growth,"S. cerevisiae deletion strains, locus YMR219W, strain ESC1, hits give low values",0.997
same,normalized growth,[5],0.922
same,normalized growth,[15],0.957
same,normalized growth,[7],0.981
same,normalized growth,"S. cerevisiae deletion strains, locus YNL298W, strain CLA4 (second series), hits give low values",1
same,normalized growth,[11],0.997
same,normalized growth,"S. cerevisiae deletion strains, locus YNR030W, strain Alg12, hits give low values",1
same,normalized growth,"S. cerevisiae deletion strains, locus YOL006C, strain TOP1, hits give low values",0.983
same,normalized growth,[16],0.848
same,normalized growth,[17],0.984
same,normalized growth,"S. cerevisiae deletion strains, locus YPR135W, strain CTF4, hits give low values",0.944
same,normalized growth,"S. cerevisiae strains, strain wild type, hits give low values",0.997
